Entries with a potency or affinity are not part of this list.
Assays:
[1] = test system: Klebsiella pneumoniae; details: Concentration 20 uM; ASSAY_TEST Inhibition of Bacterial Growth; detection method Absorption (OD600); MEDIA CAMHB; plate type 384well; NBS; CORNING #3640; time 18 hr
[2] = test system: Candida albicans; details: 20 µM
[3] = test system: Cryptococcus neoformans; details: Concentration 20 uM; ASSAY_TEST Inhibition of Fungal Growth; detection method Resazurin; Absorption (OD600-OD570); plate type 384well; NBS; CORNING #3640

Compound | Inhibition [1] [%] | Inhibition [2] [%] | Inhibition [3] [%]
N#CCN(CCCCN1CCN(c2ccc(F)cc2)CC1)C(=O)OCc1ccccc1 | 11.82 | 2.42 | -5.61
O=C(c1ccc(NCCO)cc1)C1C[C@H]1c1ccc(Cl)cc1 (stereo not given in full) | 5.98 | 6.88 | 2.16
O=C(CCC1CCCCC1)Nc1cccc(-c2nnc(-c3ccco3)o2)c1 | 9.71 | 5.6 | -12.99
COc1ccc(-c2cnc3cnc(-c4cccc(OC(C)C)c4)cn23)cc1 | 4.82 | 11.6 | -13.72
COc1ccc(-c2cnc3ccc(N4CCCC4)nn23)cc1OC | 12.07 | 4.32 | -8.28
CC1CS(=O)(=O)CCN1/N=C/c1ccc([N+](=O)[O-])o1 (stereo not given) [NIFURTIMOX] | 15.43 | 4.12 | 5.99
O=C(NC1CCCCC1)N1CCN(Cc2ccc3c(c2)OCO3)CC1 | 10.77 | 0.64 | -16.64
Cc1cccc(Cn2ccc(NC(=O)c3ccc4c(c3)OCO4)n2)c1 | 15.15 | 6.79 | 3.81
Clc1ccc(Cl)c(CO[C@H]2CCCC[C@@H]2n2ccnc2)c1 | 15.52 | 2.99 | 2.84
CN1CCN(c2cc(-c3ccc(F)cc3)nc(-c3ccncc3)n2)CC1 | 4.2 | 3.25 | -11.56

Source: ChEMBL document CHEMBL4513149, “CO-ADD screening of MMV (CH) - MMV compounds” (2021)
